Consider seven molecules from PubChem BioAssay (NCI).

Among the test systems are DU-145 prostate; K-562 leukemia; MALME-3M melanoma; MDA-MB-231 breast; RXF 393 renal; SF-268 CNS; SF-295 CNS; SF-539 CNS; UACC-257 melanoma; M14 melanoma; HCT-15 colon; HT29 colon; SNB-75 CNS; SNB-19 CNS; U251 CNS; PC-3 prostate; SK-MEL-5 melanoma; UACC-62 melanoma; LOX IMVI melanoma; SK-MEL-28 melanoma.
Holding throughout (test): NCI-60 one-dose screen, 48 h (100 = growth as untreated, 0 = no growth, -100 = all killed)
Common to all, as to conditions: 10 µM unless noted

The panel holds about 83,000 compounds, 20% with a hit somewhere; the sample as a whole holds those more often.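 Values shown are percent growth following 48 h exposure of cells in 96-well plates to a single concentration of compound; below 10 was considered active.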 Values without a mark were called inactive. Calls of active or inactive are those of the source.

Consider `COc1cc(CNCCN2C(=O)c3ccc4c5c(ccc(c35)C2=O)C(=O)N(CCNCc2cc(OC)c(OC)c(OC)c2)C4=O)cc(OC)c1OC`, for which the growth was -56.8% (active) with DU-145 prostate; -4.93% (active) in the test with K-562 leukemia; -50.5% (active) with MALME-3M melanoma; -83.9% (active) in the test on MDA-MB-231 breast; -94.9% (active) with RXF 393 renal; -46.8% (active) in the test on SF-268 CNS. Moreover, the growth with SF-295 CNS is -68% (active); in the test on SF-539 CNS it was -84% (active); with UACC-257 melanoma, -70.9% (active); in the test with M14 melanoma, -96.9% (active); in the test on HCT-15 colon, -66.2% (active); in the test on HT29 colon, -52.3% (active). Moreover, the growth in the test with SNB-75 CNS is -98% (active); in the test with SNB-19 CNS, -79.8% (active); in the test with U251 CNS it was -68.1% (active); with PC-3 prostate it was -73.1% (active); with SK-MEL-5 melanoma it was -87.7% (active); in the test on UACC-62 melanoma, -92.4% (active). Besides, the growth in the test with LOX IMVI melanoma is -99% (active); in the test with SK-MEL-28 melanoma, -89.3% (active).
Take `CCN(CC)CCCNc1ccc(C)c2sc3ccccc3c(=O)c12`: the growth is 43.2% with DU-145 prostate; -7.56% (active) in the test with K-562 leukemia; -61.7% (active) with MALME-3M melanoma; -12.1% (active) in the test on MDA-MB-231 breast; 1.02% (active) with RXF 393 renal; 48.1% in the test on SF-268 CNS. The growth is 32.5% in the test with SF-295 CNS; 51.5% with SF-539 CNS; -61.3% (active) in the test on UACC-257 melanoma; -64.8% (active) in the test with M14 melanoma; -13.3% (active) with HCT-15 colon; -24.2% (active) with HT29 colon. The growth is 47.1% in the test with SNB-75 CNS; 46.7% in the test with SNB-19 CNS; 15.4% in the test on U251 CNS; 22.7% in the test on PC-3 prostate; -99.4% (active) in the test on SK-MEL-5 melanoma; -49.2% (active) in the test with UACC-62 melanoma. Besides, the values for the growth with LOX IMVI melanoma and in the test with SK-MEL-28 melanoma were -93.4% (active) and -80% (active), respectively.
On to `O=c1c2c(=NCCN3CCCC3)cc3c(=O)n(CCCN4CCOCC4)c(=O)c4ccc(c(O)n1CCCN1CCOCC1)c2c4-3`, for which the growth with DU-145 prostate was 2.23% (active); in the test with K-562 leukemia, 3.73% (active); in the test with MALME-3M melanoma it was -70.7% (active); in the test on MDA-MB-231 breast, -24.5% (active); with RXF 393 renal, -66.3% (active); in the test on SF-268 CNS it was -26.8% (active). Moreover, the growth is 1.07% (active) in the test on SF-295 CNS; -53.9% (active) with SF-539 CNS; -14.3% (active) in the test on UACC-257 melanoma; -73.4% (active) in the test on M14 melanoma; -11.8% (active) in the test on HCT-15 colon; -16.9% (active) in the test on HT29 colon. Moreover, the growth in the test with SNB-75 CNS is -88.8% (active); in the test on SNB-19 CNS, 1.06% (active); with U251 CNS, 5.11% (active); in the test with PC-3 prostate, -20.8% (active); in the test on SK-MEL-5 melanoma it was -14.9% (active); in the test on UACC-62 melanoma, -49.7% (active). Besides, the growth in the test on LOX IMVI melanoma is -6.84% (active); with SK-MEL-28 melanoma it was -32.9% (active).
Take `CN(C)c1ccc(/C=C(\C#N)c2cc3ccccc3n2C)cc1`: the growth with DU-145 prostate is 10.9%; in the test on K-562 leukemia, 7.77% (active); in the test with MALME-3M melanoma, 56.9%; with MDA-MB-231 breast it was 20.1%; with RXF 393 renal it was 10.5%; in the test with SF-268 CNS, 47.5%. The growth was 7.63% (active) in the test with SF-295 CNS; -12.5% (active) in the test on SF-539 CNS; 68.9% with UACC-257 melanoma; 8.17% (active) in the test with M14 melanoma; 20.6% in the test on HCT-15 colon; 10.3% in the test on HT29 colon. The growth was 20.8% in the test with SNB-75 CNS; 31% in the test with SNB-19 CNS; 19.4% in the test on U251 CNS; 34.4% in the test on PC-3 prostate; 19.3% in the test with SK-MEL-5 melanoma; 38.5% in the test on UACC-62 melanoma. Further, the growth in the test with LOX IMVI melanoma is 31.5%; in the test with SK-MEL-28 melanoma, 67.2%.
Turning to `Cc1c(C)n(CC(O)CNC2CCCCC2C)c2ccccc12` (stereo not given), the growth in the test with DU-145 prostate is -67.2% (active); with K-562 leukemia, 4.09% (active); with MALME-3M melanoma, -64.1% (active); in the test on MDA-MB-231 breast, -9.38% (active); in the test with RXF 393 renal, -90.2% (active); in the test on SF-268 CNS, -42.5% (active). In addition, the growth is -45.7% (active) in the test on SF-295 CNS; -87.3% (active) in the test on SF-539 CNS; -75.8% (active) in the test with UACC-257 melanoma; -59.4% (active) in the test with M14 melanoma; -16.2% (active) in the test on HCT-15 colon; -49.6% (active) with HT29 colon. Also, the growth in the test with SNB-75 CNS is -38.7% (active); in the test on SNB-19 CNS, 62%; in the test with U251 CNS it was -52.1% (active); in the test on PC-3 prostate, -24% (active); in the test on SK-MEL-5 melanoma it was -86.2% (active); in the test with UACC-62 melanoma, -84.7% (active). Moreover, the growth in the test on LOX IMVI melanoma was -83.1% (active); in the test on SK-MEL-28 melanoma, -85.2% (active).
For the molecule `Clc1ccc2c(c1)C[C@H]1C[C@@H](c3cccs3)N2O1`, the growth in the test with DU-145 prostate was 106%; with K-562 leukemia, 106%; in the test on MALME-3M melanoma, 95.9%; with MDA-MB-231 breast, 113%; in the test on RXF 393 renal, 131%; in the test on SF-268 CNS it was 102%. The growth in the test with SF-295 CNS is 94.4%; with SF-539 CNS it was 92.3%; in the test on UACC-257 melanoma it was 105%; in the test on M14 melanoma, 118%; in the test with HCT-15 colon it was 97.2%; in the test with HT29 colon, 111%. Further, the growth was 101% in the test on SNB-75 CNS; 114% in the test with SNB-19 CNS; 93.7% with U251 CNS; 91.6% in the test on PC-3 prostate; 99.5% with SK-MEL-5 melanoma; 105% in the test with UACC-62 melanoma. The growth with LOX IMVI melanoma was 93.2%; with SK-MEL-28 melanoma it was 110%.
Take `COc1ccc(C2=NOC(CC(=O)N(CCO)CCO)C2)cc1OC1CCCC1` (stereo not given): the growth in the test with DU-145 prostate was 105%; in the test on K-562 leukemia it was 121%; with MALME-3M melanoma, 111%; in the test with MDA-MB-231 breast, 103%; in the test on RXF 393 renal it was 102%; in the test on SF-268 CNS, 97%. In addition, the growth is 97.1% with SF-295 CNS; 104% in the test on SF-539 CNS; 102% in the test with UACC-257 melanoma; 92.2% in the test on M14 melanoma; 98.6% in the test on HCT-15 colon; 110% in the test on HT29 colon. The growth with SNB-75 CNS is 86.5%; in the test with SNB-19 CNS, 97%; in the test on U251 CNS it was 97.5%; in the test with PC-3 prostate it was 95.5%; with SK-MEL-5 melanoma it was 94.1%; in the test with UACC-62 melanoma it was 100%. In addition, the results for the growth in the test with LOX IMVI melanoma and in the test with SK-MEL-28 melanoma were 103% and 119%, respectively.
